Source: the supplement of paper PMC8726507

Each molecule was assayed on Plasmodium falciparum NF54-HGL (transmission to Anopheles stephensi) (assay: percentage of barcode signal found in uninfected mosquitoes (transmission-blocking activity); higher = stronger blocking of transmission to mosquito, active = 80 or more). Settings: 10 µM; gametocyte preincubation time 24 h; readout time post-feed 8 days.
Method: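 The mixture was fed to Anopheles stephensi in 96-well plates as blood meals tagged with DNA-barcoded Asaia bacteria. Eight days later, mosquitoes were classed infected or uninfected by luminescence (mean + 5 SD of unfed controls). Barcodes were quantified by Luminex MagPlex-TAG in the pooled uninfected and infected Asaia cultures, background-corrected, and the score is % of barcode signal in uninfected mosquitoes = 100*Iu/(Iu+Ii).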

Row | Structure (SMILES) | percentage of barcode signal found in uninfected mosquitoes
1 | COc1ccccc1C(C)NCC(=O)Nc1cc(C(F)(F)F)ccc1Cl (stereo not drawn) | 11.8% (inactive)
2 | COc1cccc(-n2nnnc2S(=O)(=O)Cc2ccccc2)c1 | 90.4% (active)
3 | CC1=NN(c2nc3ccccc3s2)C(=O)C1Cc1cccc2ccccc12 (stereo not drawn) | 0.165% (inactive)
4 | Cc1ccc(NC(=O)CC2COc3ccccc3O2)cc1Cl (stereo not drawn) | 38.8% (inactive)
5 | COc1cc(NC(C)CCCN)c2ncccc2c1 (stereo not drawn) | 48.2% (inactive)
6 | CCCn1nnc(NC(=O)COc2ccc(C3CCCCC3)cc2)n1 | 3.33% (inactive)
7 | Cc1cccc(NC(=O)c2cc(S(=O)(=O)N(C)c3ccc(F)cc3)ccc2Cl)n1 | 46.1% (inactive)
8 | CN1CCN(c2cc(-c3ccc(F)cc3)nc(-c3ccncc3)n2)CC1 | 1.2% (inactive)
9 | NCC(=O)N1CCn2c(nc(-c3ccccc3)c2Nc2ccc3c(c2)OCO3)C1 | 80.9% (active)
10 | N=C(N)c1ccc(-c2cc(-c3ccccc3)on2)cc1 | 33.2% (inactive)
11 | CN(C)c1cc(NC(=O)Nc2ccccc2)c2ccccc2n1 | 88.3% (active)
12 | O=C(Nc1ccc(N2CCNCC2)nc1)c1oc(-c2ccccc2)nc1C(F)(F)F | 79.2% (inactive)
13 | O=C(C1CCN(c2nnnn2-c2ccccc2)CC1)N1CCc2ccccc2C1 | 46.7% (inactive)
14 | O[C@@H](c1cc(C(F)(F)F)nc2c(C(F)(F)F)cccc12)[C@H]1CCCCN1 | 43.2% (inactive)
15 | COC(=O)C1=C(C)NC(C)=C(C(=O)OC(C)C)C1c1cccc2nonc12 (stereo not drawn) | 57.4% (inactive)
16 | CN(C(=O)c1cc2c(-c3cncnc3)cccc2[nH]1)c1ccccc1 | 66.4% (inactive)
17 | O=C(Nc1cccnc1)c1c(O)c2cccc3c2n(c1=O)CC3 | 20.2% (inactive)
18 | N#Cc1ccc(-c2ccc(OCC(N)=O)cc2)cc1 | -1.66% (inactive)
19 | Cc1ccc2c(c1C)NC(=O)C21NN=C(c2ccccc2)S1 (stereo not drawn) | 77% (inactive)
20 | Cc1cc(C(=O)Nc2ccc(-c3ccccc3)cc2)no1 | 64% (inactive)
21 | O=C(Nc1nnc(-c2ccc(Cl)cc2)o1)c1cccc(C(F)(F)F)c1 | -0.664% (inactive)
22 | Cc1nnc(NCc2cccc(Cl)c2)c2ccccc12 | 34.2% (inactive)

Same assay, conditions: 20 µM; gametocyte preincubation time 24 h; readout time post-feed 8 days

Row | Structure (SMILES) | percentage of barcode signal found in uninfected mosquitoes
23 | CC(C(=O)N1CCCC1)N1CCN(S(=O)(=O)c2ccc(C(C)(C)C)cc2)CC1 (stereo not drawn) | 0.922% (inactive)
24 | O=C(Nc1ccccc1)c1ccc(-c2cc3ccncc3cc2OC2CCNCC2)s1 | 82.7% (active)
25 | c1ccc(Oc2ccc(-c3cc(CN4CCOCC4)[nH]n3)cc2)cc1 | 3.15% (inactive)
26 | Cc1cc(OCC(=O)NCc2ccccc2)c2cc(Br)ccc2n1 | 0.13% (inactive)
27 | Cc1cc(NC(=O)c2ccc(Oc3ccc(Cl)cc3O)o2)no1 | 33% (inactive)
28 | Cc1ccccc1CN1CCC(O)(c2ccc(Cl)c(C(F)(F)F)c2)CC1 | -0.504% (inactive)
29 | COc1ccc2nc(C)cc(OCC(=O)Nc3ccccc3OC)c2c1 | 5.42% (inactive)
30 | Cc1ccc(NC(=O)c2cc(S(=O)(=O)NC(C)(C)C)ccc2C)nc1 | 20.2% (inactive)
31 | C[C@@H]1[C@H](O)[C@@H](C)/C=C/C=C/C=C/C=C/C=C/C=C/C=C/[C@H](O[C@@H]2O[C@H](C)[C@@H](O)[C@H](N)[C@@H]2O)C[C@@H]2O[C@](O)(C[C@@H](O)C[C@@H](O)[C@H](O)CC[C@@H](O)C[C@@H](O)CC(=O)O[C@H]1C)C[C@H](O)[C@H]2C(=O)O | -1.39% (inactive)
32 | CC(=O)N(CCN(C(=O)c1ccc(F)cc1)c1ccccc1)c1ccccc1 | 1.19% (inactive)
33 | CCCc1ccc(S(=O)(=O)Nc2ccc(CN3CCN(CC4CC4)CC3)cc2)cc1 | 9.2% (inactive)
34 | Cc1cc(OCC(=O)Nc2ccc(C(C)C)cc2)n(C)c(=O)c1C#N | 35% (inactive)
35 | CNC(=O)C1Cc2c([nH]c3cc(Cl)ccc23)C2(CCN(CCc3ccccc3)CC2)N1 (stereo not drawn) | 87.5% (active)
36 | CN1CCC(c2cc(-c3ccncc3)c(-c3ccc(F)cc3)[nH]2)CC1 | 78.1% (inactive)
37 | Nc1ncc(Br)cc1-c1nc2cc(Cl)cnc2[nH]1 | 21.4% (inactive)
38 | COc1cc(C(F)(F)F)nc2ccc(C)c(N)c12 | -0.0386% (inactive)
